D2 ag-1 = Beta-Arrestin HTS for Positive Allosteric Modulators of the Human D2 Dopamine Receptor: Agonists | D(2) dopamine receptor (Homo sapiens), P14416 | DiscoveRx PathHunter D2 beta-arrestin, luminescence, 90 min; 100% = 57 uM dopamine signal | activation, % (no concentration beside the values) | actives 0.084% (n = 360,000) | AID 624465, 2012; in the data active = activation above about 40%; inconclusive = between about 15% and that limit
Target sequence (P14416 whole entry, looked up): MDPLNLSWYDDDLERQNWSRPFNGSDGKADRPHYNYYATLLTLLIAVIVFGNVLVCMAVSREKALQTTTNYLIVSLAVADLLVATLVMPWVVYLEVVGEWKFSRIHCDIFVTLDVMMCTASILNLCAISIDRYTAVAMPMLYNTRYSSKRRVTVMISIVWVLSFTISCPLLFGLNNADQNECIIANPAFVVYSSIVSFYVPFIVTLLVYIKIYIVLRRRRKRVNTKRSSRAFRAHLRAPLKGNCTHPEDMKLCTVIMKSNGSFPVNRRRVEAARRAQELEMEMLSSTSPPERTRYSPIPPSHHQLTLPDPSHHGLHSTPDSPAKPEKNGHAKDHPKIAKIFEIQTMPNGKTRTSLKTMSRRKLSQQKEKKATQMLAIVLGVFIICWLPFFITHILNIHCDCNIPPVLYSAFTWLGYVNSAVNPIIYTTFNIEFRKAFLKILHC
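Agonist mode: compounds alone added to overnight-plated D2 PathHunter cells for 90 min at 37 C, with 57 uM final dopamine (EC100) defining full response. Beta-arrestin recruitment detected by chemiluminescent reagent, read after 1 h at ambient temperature.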
D2 PAM-1 = HTS Assay for Positive Allosteric Modulators of the Human D2 Dopamine Receptor: Primary Screen for Potentiators; actives 0.34% (n = 340,000); HEK293 T-REx D2, calcium flux, EC20 dopamine potentiation; D(2) dopamine receptor (Homo sapiens), P14416; potentiation, % at 10 µM; AID 485347, 2010;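 active = potentiation over 3 SD above the plate norm, cut at about 30% in these data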; note: 0% is about no effect
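Tetracycline-induced Hek293 Trex D2 cells, force-coupled to calcium, loaded with no-wash calcium dye. Compound added with 180 s kinetic read for agonism, then EC20 dopamine and a further 180 s read for potentiation.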
D2 PAM-2 = Beta-Arrestin HTS for Positive Allosteric Modulators of the Human D2 Dopamine Receptor: Potentiators; potentiation, % (test concentration not listed); actives 0.23% (n = 360,000); D(2) dopamine receptor (Homo sapiens), P14416; AID 624464, 2012; DiscoveRx D2 beta-arrestin cells, luminescence, 90 min; 100% = 57 uM dopamine signal; in the data active = potentiation above about 50%; inconclusive = mostly about 30% to 49%
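PathHunter beta-arrestin assay in DiscoveRx D2 cells. Compounds were added with an EC20 of dopamine (50 nM final) for 90 min at 37 deg C. Luminescence was read 1 h after detection reagent, with 57 uM dopamine as the EC100 control.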
D2 antag = HTS Assay for Allosteric Antagonists of the Human D2 Dopamine Receptor: Primary Screen for Antagonists | D(2) dopamine receptor (Homo sapiens), P14416 | HEK293 TREx D2 cells, calcium flux, dopamine EC80 | inhibition, % at 10 µM | actives 2% (n = 340,000); in the data active = inhibition above about 30%; inactive = below that, where a call was filed; note: 0% is about no effect
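Tetracycline-induced HEK293 TREx cells expressing D2 receptor forced-coupled to calcium signalling, loaded with no-wash calcium dye. Compounds added and calcium flux read 180 s, then dopamine added at EC80 and read a further 180 s.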
D2 ag-2 = HTS Assay for Allosteric Agonists of the Human D2 Dopamine Receptor: Primary Screen for Agonists; D(2) dopamine receptor (Homo sapiens), P14416; HEK293 T-REx D2 cells, calcium flux agonist mode; activation, % at 2 µM; actives 0.53% (n = 340,000); AID 485358, 2010;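 active = activation over 3 SD above normal in the single-dose calcium agonist read, cut at about 30% in these data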; note: 0% is about no effect
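Tetracycline-induced HEK293 Trex cells with D2 receptor force-coupled to calcium signaling, plated overnight at 30 C and loaded with no-wash calcium dye. Calcium flux read kinetically for 180 s after compound addition; responses flag agonists.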
The depositor's hits bear a star; ? = inconclusive; / = no result given. Compounds with a hit are over-represented: about 2.4% of the library has one in this group of screens.

SMILES	D2 ag-1	D2 PAM-1	D2 PAM-2	D2 antag	D2 ag-2
N#CC1=C(N)Nc2ncnn2C1c1ccccc1 (stereo not drawn)	/	3	/	1	0
COc1ccccc1N1CCN(CCCNC(=O)C2CCCN(c3ncnc4c3nc3n4CCCCC3)C2)CC1 (stereo not drawn)	-5	5	-17	76*	0
COCCNC(=S)N/N=C(\C)c1ccc(C)c([N+](=O)[O-])c1	2	-2	-6	32*	-2
CCOC(=O)c1oc2ccc(S(=O)(=O)n3nc(-c4ccc(Br)cc4)cc3N)cc2c1C	/	12	/	/	0
CCCCCCC(C)NC(=S)Nc1cc(S(=O)(=O)N(C)C)ccc1C (stereo not drawn)	-1	-27	-41	92*	1
Cc1ccc2onc(CC(=O)N3CCN(c4ccc(F)cc4)CC3)c2c1	/	4	/	/	1
Cc1ccc2nc(Nc3ccccc3)c(C=O)c(=O)n2c1	6	37*	20	-1	0
C=CCC(CC(O)COCCC)C(=O)NNC(=S)Nc1ccccc1 (stereo not drawn)	-8	4	-11	-12	1
O=C(Nc1ncccn1)c1ccc([N+](=O)[O-])cc1	-2	/	-15	/	/
CCn1cc(C(=O)NCCc2ccc(OC)c(OC)c2)c(=O)c2cc(S(=O)(=O)N3CCC(C)CC3)ccc21	/	15	/	/	7
O=C(NCc1ccccc1F)C1CCN(c2nnc(-n3cccc3)s2)CC1	/	/	/	/	-1
Cc1ccc(NC2=C(Cl)C(=O)OC2NC(=O)c2ccccc2)cc1 (stereo not drawn)	-1	-4	-6	55*	1
COc1ccccc1NC(=O)Nc1ccc(S(=O)(=O)Nc2onc(C)c2C)cc1	2	3	-20	20	0
CC(C)Oc1ccc(CCC(=O)N/N=C/c2ccc3c(c2)OCO3)cc1	2	-2	-3	-11	1
COC(=O)c1c(NC(=O)C(=O)NCC2CCCO2)sc2c1CC(C)(C)OC2 (stereo not drawn)	-1	-13	-27	36*	0
Cc1nc(SCC(=O)NCc2ccco2)c2c3c(sc2n1)CCCC3	-3	1	-5	36*	1
CCCCCCC(O)(c1ccc(OC)cc1)C(CN1CCOCC1)c1ccccc1 (stereo not drawn)	-3	5	-16	31*	1
Cc1cccc(C)c1Nc1nn2c(=O)c3cc4c(cc3nc2s1)OCO4	/	-2	/	/	0
CCOC(=O)C1(CCOc2ccccc2)CCN(Cc2ccc(C)o2)CC1	-1	-17	-19	42*	-1
CCCNC(=O)Cn1c(=O)n(CC(=O)N2CCCCC2)c(=O)c2sccc21	-15	6	-28	-10	1
Cc1ccc(N2CCN(CC(O)COC3CCCCC3)CC2)cc1 (stereo not drawn)	-3	-26	-16	63*	0
Cc1coc2c1c(C)cc1oc(=O)c(CC(=O)NCC(=O)O)c(C)c12	2	-11	-5	8	2
O=[N+]([O-])c1cc(-n2cnnn2)ccc1N1CCC(Cc2ccccc2)CC1	2	-12	9	32*	0
CN(C)c1ccc(CNC(=O)c2ccc3nc(CCc4ccccc4)oc3c2)cc1	/	-3	/	/	-2
CCOc1ccc(/C=C(\C#N)c2nc(-c3cc4ccccc4oc3=O)cs2)c(OCC)c1	/	-1	/	/	1
SMILES	D2 ag-1	D2 PAM-1	D2 PAM-2	D2 antag	D2 ag-2
COC(=O)[C@H](CC(C)C)NS(=O)(=O)c1ccccc1	-2	3	-9	17	-2
O=C(Oc1cccc2ccccc12)c1ccncc1	-1	-3	2	34*	0
Cc1ccc(CNC(=O)C(=O)Nc2c3c(nn2-c2ccc(F)cc2)CSC3)cc1	/	15	/	/	2
O=C1NC(=Nc2ccccc2)SC1Cc1ccccc1 (stereo not drawn)	-2	41*	-3	0	-1
CC1Sc2ccc(S(=O)(=O)N3CCC(C(=O)Nc4cccc(Cl)c4)CC3)cc2NC1=O (stereo not drawn)	3	-22	-37	69*	1
CC(O)(c1cccc(F)c1)c1nc(-c2cnc3ccccc3c2)cs1 (stereo not drawn)	148*	/	65*	/	/
CCOc1ccc(NC(=O)CCN2CCN(C)CC2)cc1	3	18	-6	-13	0
COC(=O)CSc1nnc(-c2ccc(S(=O)(=O)NCc3cccs3)cc2)o1	-1	-10	-8	0	0
Cc1cs/c(=N\N=C\c2ccccc2)n1Cc1ccco1	-1	-4	2	1	1
CC1(C)S[C@@H]2[C@H](NC(=O)C(C(=O)O)c3ccccc3)C(=O)N2[C@H]1C(=O)O (stereo partly drawn)	-6	8	5	33*	1
CCc1ccc(OCC(=O)N(Cc2ccc(C)o2)C2CCS(=O)(=O)C2)cc1 (stereo not drawn)	/	4	/	/	-1
O=C1N(Cc2ccccc2F)c2ccccc2C12OCCCO2	-3	40*	-12	-4	0
Cc1cnc(C2OCCO2)c2cccc(N)c12	0	/	-1	/	/
O=C(c1ccc(N2C(=O)CCC2=O)cc1)N1CCOCC1	-1	-4	2	53*	0
CCOc1ccccc1NC(=O)CN1C(=O)COc2ccc(S(=O)(=O)N3CCOCC3)cc21	-2	-2	-16	36*	0
COc1cc(NC(c2ccccc2)c2ccccc2)cc(OC)c1OC	-6	0	2	4	0
CCc1ccc(OCC(=O)NNC(=O)c2ccc(NC(=O)C3CC3)cc2)cc1	3	6	-14	31*	0
COc1ccc(S(=O)(=O)NNc2nc(C)cc(C)n2)cc1Br	-11	-13	-22	52*	0
Cc1ccc(-c2nnc(N3CCN(C(=O)CSc4ncn[nH]4)CC3)c3ccccc23)cc1	0	/	-3	47*	3
Cc1occc1-c1nnc(-c2cc([N+](=O)[O-])cc([N+](=O)[O-])c2)o1	?	6	66*	1	0
O=C(COC(=O)/C=C/c1cccc(C(F)(F)F)c1)NCc1ccccc1	-4	12	5	33*	1
COc1ccc(NC(=O)C/C(C)=N/NC(=O)c2ccccn2)c(OC)c1	5	30*	-5	15	-1
